# ChEMBL document CHEMBL1157539, “Thousands of chemical starting points for antimalarial lead identification” (Nature, 2010)
# System: Plasmodium falciparum
# Test: GSK_TCMDC: Inhibition of Plasmodium falciparum Dd2 in whole red blood cells, using parasite LDH activity as an index of growth. Test compounds present at 2uM
# Assay type: functional
row,Structure (SMILES),Inhibition
1,Cc1cccc2nc(-c3ccc(-c4cccc(NCc5cn6cccnc6n5)c4)cc3)[nH]c12,63%
2,CCOC(=O)c1c(C)n(-c2ccccc2)c2ccc(OC(=O)COc3ccc(Cl)cc3Cl)cc12,87%
3,CCn1cnc2c(N3CCCS3(=O)=O)cc(C(=O)N[C@@H](Cc3ccccc3)[C@H](O)CNC(C)(C)c3cccc(C(F)(F)F)c3)cc21,97%
4,CN1CCCN(Cc2ccc(-c3ccc(NC(=O)c4cccc(C#N)c4)cc3)cc2)CC1.O=C(O)C(F)(F)F,67%

# System: HepG2
# Test: GSK_TCMDC: Percent inhibition of human HepG2 cell line. Test compounds present at 10uM.
# Assay type: functional
row,Structure (SMILES),Inhibition
1,COC(=O)Cn1c(C2CCN(CC3CCN(C(=O)/C=C/c4ccc(Cl)c(Cl)c4)CC3)CC2)nc2ccccc21,19%
2,Br.COc1ccc(CCCON2C(=N)N=C(N)NC2(C)C)cc1,61%
3,O=C(Nc1cccc(CN2CCN(C(=O)c3cccc(F)c3)CC2)c1)c1ccco1.O=C(O)C(F)(F)F,7%
4,COc1ccc(OC)c(-c2cccc(-c3cccc(NC(=O)c4ccc([N+](=O)[O-])o4)c3)n2)c1,75%
5,CCOc1cc(N)c2nc3ccc([N+](=O)[O-])cc3cc2c1,73%
6,Cc1cccc(CNc2nc(C)cc(NCCC(=O)Nc3ccccc3)n2)c1.O=C(O)C(F)(F)F,15%
7,CC(C)c1cc(Oc2c(I)cc(CCNCc3ccccc3)cc2I)ccc1O.Cl,42%
8,CC1CN(c2cnn(Cc3cccc(NC(=O)Nc4ccc(F)cc4[N+](=O)[O-])c3)c(=O)c2Cl)CC(C)N1.O=C(O)C(F)(F)F (centres undefined),7%
9,Cc1ccc(Cl)cc1N1CCN(CCCNC(=O)C2CCN(c3nc4ccccc4[nH]3)CC2)CC1,41%
10,COc1cc(CNc2ncc(-c3ccsc3)c(-c3nccs3)n2)cc(OC)c1,3%
11,CC(C)NC[C@@H](O)[C@H](Cc1ccccc1)NC(=O)c1cc2c3c(c1)c(C(C)C)cn3CCS(=O)(=O)N2C.O=CO,5%
12,Cc1c(CCC#N)c(NCc2ccccc2)n2c(nc3ccccc32)c1C#N,16%
13,N#Cc1cccc(CN2CCCN(Cc3ccc(C(=O)Nc4ccc(Cl)cc4)cc3)CC2)c1.O=C(O)C(F)(F)F,48%
14,CC(C)(C)NCCN(Cc1ccc(-c2ccc(C(F)(F)F)cc2)cc1)C(=O)Cn1c(CCc2cccc(F)c2F)nc(=O)c2ccccc21,46%
15,Cc1nc(-c2nc(NCCc3c(C)noc3C)ncc2-c2ccsc2)sc1C,12%
16,Cc1ccc2[nH]cc(/C=C/C(=O)NC3CCC(CCN4CCc5ccc(C#N)cc5CC4)CC3)c2c1.Cl (centres undefined),11%
17,CS(=O)(=O)N1CC2(CCN(CCC(NC(=O)NCc3ccccc3Cl)c3ccc(Cl)c(Cl)c3)CC2)c2ccccc21 (centres undefined),12%
18,CN1CCC(c2c[nH]c3ccc(NC(=O)Nc4ccc(-c5ccncc5)c(Cl)c4Cl)cc23)CC1,27%
19,c1csc(-c2nc(N3CCCCC3)ncc2-c2ccsc2)n1,0%
20,COc1ccc(S(=O)(=O)Nc2ccc(C(=O)NCc3ccc(C(F)(F)F)cc3)cc2)cc1N1CCN(CC2CC2)CC1.O=C(O)C(F)(F)F,34%

row,Structure (SMILES),Inhibition
1,O=C(/C=C/c1ccc(Cl)c(Cl)c1)NCCCCCN1CCC(NC(=O)NC2CCCC2)CC1,21%
2,O=C(Nc1ccc(S(=O)(=O)NCCCN2CCOCC2)cc1)c1cc(-c2ccccc2)[nH]n1,16%
3,COc1ccc2[nH]c(C(=O)Nc3ccc4[nH]c(-c5ccccc5)nc4c3)cc2c1.O=C(O)C(F)(F)F,51%
4,O=C(/C=C/c1ccc(Cl)c(Cl)c1)NCCCCCN1CCC(NC(=O)c2ccc(F)c(F)c2)CC1,36%
5,COc1ccc(CN2CCC(NCc3cccc([N+](=O)[O-])c3)CC2)cc1.O=C(O)C(F)(F)F,6%
6,CC(C)(C)c1ccc(NC(=O)c2ccc(CN3CCCN(Cc4ccc(F)cc4)CC3)cc2)cc1.O=C(O)C(F)(F)F,55%
7,NC(=O)c1cccc(CNC(=O)NC[C@H]2CN(Cc3ccc(Cl)c(Cl)c3)CCO2)c1,0%
8,CCCCC(=O)Nc1nc2ccc([N+](=O)[O-])cc2s1,9%
9,Cl.O=C(/C=C/c1ccccc1F)NC1CCC(CCN2CCc3ccc(-c4cccnc4)cc3CC2)CC1 (centres undefined),34%
10,Cc1cc(OCC2CCN(c3ncc(C(=O)Nc4ccccc4)cc3Cl)CC2)ccc1F,27%
11,CC[C@H]1CN2CCc3c([nH]c4ccccc34)[C@@H]2C[C@@H]1CC1c2cc(OC)c(OC)cc2CCN1C.Cl (some centres undefined),31%
12,Oc1ccc2[nH]cc(C3CCN(CCC(c4ccccc4)c4ccccc4)CC3)c2c1,27%
13,O=C(Nc1cccc(-c2nn3ccccc3c2-c2ccnc(Nc3ccccc3)n2)c1)c1c(F)cccc1F,69%
14,Cc1cc(NC(=O)c2cccs2)ccc1OC1CCN(Cc2ccccc2)CC1.O=C(O)C(F)(F)F,10%
15,O=C(NC1CC1)c1ccc(Cn2c(SCc3cccc(Cl)c3)nc3ccccc3c2=O)cc1,2%
16,COc1cc(C(=O)Nc2nc3ccccc3[nH]2)ccc1OCC(=O)Nc1cccc(C(F)(F)F)c1,33%
17,Cc1cccc2nc(-c3ccc(-c4cccc(NCc5cn6cccnc6n5)c4)cc3)[nH]c12,9%
18,CCOC(=O)c1c(C)n(-c2ccccc2)c2ccc(OC(=O)COc3ccc(Cl)cc3Cl)cc12,11%
19,CCn1cnc2c(N3CCCS3(=O)=O)cc(C(=O)N[C@@H](Cc3ccccc3)[C@H](O)CNC(C)(C)c3cccc(C(F)(F)F)c3)cc21,9%
20,CN1CCCN(Cc2ccc(-c3ccc(NC(=O)c4cccc(C#N)c4)cc3)cc2)CC1.O=C(O)C(F)(F)F,46%
